Data reported in the supplement of paper PMC8183993.
“And” between values parts separate entries of the source, which are not always exact repeats. Identical values can stand only once. Counter-ions that a name gives are not always drawn. ± gives the standard deviation of the averaged measurements. In all, about 3,200 compounds were measured (“nuclei count (viability) relative to DMSO”: median about 99, lowest 2% from about 16 on). What follows is part of a selection rich in the lowest values, with near analogues and random picks from the rest.

System: U2OS
Test: nuclei count (viability) relative to DMSO (% of DMSO); higher = more viable cells
Settings: 10 µM; 24 h
Description: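 Primary image-based screen in U2OS cells: compounds at 10 uM for 24 h, then a 1 h o-propargyl-puromycin (OPP) pulse, click labelling, and high-throughput microscopy. Mean cytoplasmic OPP intensity and nuclei count were normalised to DMSO wells within each plate (DMSO = 100) and averaged over triplicate plates.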

Compound | nuclei count
N[C@@H](CS(=O)O)C(=O)O [L-Cysteinesulfinic acid] | 102
CC1=NN(c2ccc(C)c(C)c2)C(=O)/C1=N\Nc1cccc(-c2cccc(C(=O)O)c2)c1O | 98.3
C=CC(=O)Nc1cccc(Nc2nc(Nc3ccc(Oc4ccnc(C(=O)NC)c4)cc3)ncc2F)c1 | 63.4
CCC(=O)Nc1cccc(Oc2nc(Nc3ccc(N4CCN(C)CC4)cc3OC)ncc2Cl)c1 | 94.6
C=CC(=O)Nc1cccc(Oc2nc(Nc3ccc(N4CCN(C)CC4)cc3)ncc2Cl)c1 | 6.24
C=CC(=O)Nc1cccc(Sc2nc(Nc3ccc(N4CCN(C)CC4)cc3)ncc2Cl)c1 | 13.6
C=CC(=O)Nc1ccc2ncnc(Nc3cccc(Br)c3)c2c1 | 79.2 ± 4.8
C=CC(=O)Nc1cccc(Oc2nc(Nc3ccc(N4CCN(C)CC4)cc3OC)ncc2Cl)c1 | 107
NC1CCN(c2cccc(Cl)n2)CC1 | 103
COC(=O)C1=C(C)NC(C)=C(C(=O)NCCCN2CCC(c3ccccc3)(c3ccccc3)CC2)C1c1ccc([N+](=O)[O-])cc1 (stereo not given) | 55.1
O=C(O)CCc1ccc(NCc2cccc(Oc3ccccc3)c2)cc1 | 90.2
COC(C)(C)CCCC(C)C/C=C/C(C)=C/C(=O)O (stereo not given) [Methoprene acid] | 105
COc1ccc(CN2C(=O)C(=O)c3cc(OC(F)(F)F)ccc32)cc1 | 17.3
O=[N+]([O-])c1ccc2c(c1)S(=O)(=O)C=C2 [Stattic] | 14.1
O=C1Nc2ccc([N+](=O)[O-])cc2C1=O [5-Nitroisatin] | 99
CS(=O)(=O)Nc1ccc([N+](=O)[O-])cc1Oc1ccccc1 [Nimesulide] | 103 ± 6.9
CCCC[P+](CCCC)(CCCC)Cc1ccc(NC(=O)C(Cc2ccc3ccccc3c2)NC(=NC2CCCCC2)NC2CCCCC2)cc1 (stereo not given) | 94.1
CC(C)C[C@H](NC(=O)[C@@H](O)[C@H](N)Cc1ccccc1)C(=O)O [Bestatin] | 94.4
CC(C)C[C@H](NC(=O)[C@H](Cc1ccccc1)NC(=O)c1cnccn1)B(O)O [Bortezomib (Velcade)] | 7.65
Nc1nc(NCCc2ccc(O)cc2)nc2nc(-c3ccco3)nn12 | 114
CCCOc1ccn2c(C(C)=O)cc(-c3ccccc3S(C)(=O)=O)c2c1 | 96.4
Cc1cc(=O)n(C)c2cc(N3C(=O)CC[C@H](NS(=O)(=O)CC(C)C)[C@H]3c3ccc(Cl)cc3)ccc12 | 104
COCCCN1CCC(NC(=O)c2cc(Cl)c(N)c3c2OCC3)CC1 [Prucalopride] | 103
O=c1[nH]nc(Sc2ncc([N+](=O)[O-])s2)n1-c1ccc2c(c1)OCCO2 | 6.42 ± 2.8
O=C1NCCN1c1ncc([N+](=O)[O-])s1 [Niridazole] | 90.4
O=c1nc2ccccc2c2n1CC(CN1CCN(c3ccccc3)CC1)N2 (stereo not given) | 100
COc1cc2c(cc1OC)CN(CCc1ccc(NC(=O)c3cc(OC)c(OC)cc3NC(=O)c3cnc4ccccc4c3)cc1)CC2 [Tariquidar] | 96.8
CCCCC/C=C/C=C1/C(=O)C=C[C@@H]1C/C=C\CCCC(=O)O [15-Deoxy-D12,14-prostaglandin J2] | 85.6

Compound | nuclei count
O=C(Nc1ccccc1-c1cn2c(CN3CCNCC3)csc2n1)c1cnc2ccccc2n1 | 12.2
O=[N+]([O-])c1cccc2c(Br)[nH]nc12 [3-Bromo-7-nitroindazole] | 102
CCC(=O)OCN1C(=O)C=CC1=O | 109
CN(CCOc1ccc(-c2ccc3c(c2)OCO3)cc1C(C)(C)C)CC(=O)O | 98
COC(=O)[C@H](Cc1ccccc1)NC(=O)[C@@H](N)CC(=O)O [Aspartame] | 108
COC[C@H](NC(=O)c1cnc(C)s1)C(=O)N[C@@H](COC)C(=O)N[C@@H](Cc1ccccc1)C(=O)[C@@]1(C)CO1 [Oprozomib (ONX 0912)] | 11.1
O=C(CCc1ccc(O)cc1)c1c(O)cc(O)cc1O[C@@H]1O[C@H](CO)[C@@H](O)[C@H](O)[C@H]1O [Phlorizin (Phloridzin)] | 82.5
Oc1cc2c(c(Cl)c1O)CCNCC2c1ccccc1 (stereo not given) | 91.2
O=C1CCc2c(ccc3ccccc23)O1 [Splitomicin] | 104 ± 5.1
CCCC[C@@H](C=O)NC(=O)[C@H](CC(C)C)NC(=O)OCc1ccccc1 [Calpeptin] | 102 ± 1.9
CC(NC(=O)C(Cc1ccccc1)NC(=O)OCc1ccccc1)C(=O)CF (stereo not given) | 95
CC(C)C[C@@H](C=O)NC(=O)[C@H](CC(C)C)NC(=O)[C@H](CC(C)C)NC(=O)OCc1ccccc1 | 10.9 and 7.59
CC1C(=O)OC2C(O)C34C5CC(C(C)(C)C)C36C(OC(=O)C6O)OC4(C(=O)O5)C12O (stereo not given) [Ginkgolide B] | 95
NCCCCCc1c[nH]cn1 [Impentamine dihydrobromide] | 90.5
CN(Cc1ccccc1)C(=O)[C@H](Cc1ccc2ccccc2c1)NC(=O)[C@@H]1CCCN1C(=O)Nc1ccccc1[N+](=O)[O-] | 100
OC(c1cc(C(F)(F)F)nc2c(C(F)(F)F)cccc12)C1CCCCN1 (stereo not given) [Mefloquine hydrochloride] | 10.7
Oc1ccc(OC2CCCCO2)cc1 (stereo not given) [Deoxyarbutin] | 91.1
COC(=O)[C@@H]1CC2=CC(=O)CC[C@]2(C)[C@@]23O[C@@H]2C[C@@]2(C)[C@@H](CC[C@@]24CCC(=O)O4)[C@H]13 [Eplerenone] | 104 ± 3.6
Cc1cc(Nc2ncc(Cl)c(Nc3ccccc3S(=O)(=O)C(C)C)n2)c(OC(C)C)cc1C1CCNCC1 [Ceritinib (LDK378)] | 14.7
CC(C)Oc1cc(Nc2nc(N[C@@H](C)c3ccc(F)cn3)ncc2Cl)n[nH]1 | 52.7
Cc1cccc(C)c1NC(=O)C[N+](C)(C)C | 106
CCn1nnc2c(N3CCOCC3)nc(-c3ccc(NC(=O)Nc4ccc(C(=O)N5CCN(C)CC5)cc4)cc3)nc21 | 77.7
CC(C)c1ccc(Cn2ccc3c4c(N)nc(NC5CC5)nc4ccc32)cc1 | 29.3
Cc1c(NC(=O)N2CCOCC2)ccc2c1c1ccccc1n2C(C)C | 94.6
CC(C)C[C@H](NC(=O)[C@H](CCC(=O)O)NC(=O)CNC(=O)c1ccc(/C=C/C(=O)O)cc1)C(N)=O | 97.5
CC(C)C[C@H](NC(=O)CNC(=O)c1cc(Cl)ccc1Cl)B1OC(=O)C(CC(=O)O)(CC(=O)O)O1 | 11.6
CC(C)C[C@H](NC(=O)CNC(=O)c1cc(Cl)ccc1Cl)B(O)O | 9.55
